Data reported in PubChem BioAssay (EPA / NIEHS).
Several values for one entry are separate records, joined by “and”; a condition that tells them apart may be missing. Identical values can stand only once. Records with an inconclusive call do not appear. More than one record can exist for a structure, and the calls need not agree. Activity calls are given as the source filed them. The calls were made as follows: active = hit-call score of the fitted dose curve at least 0.9, where 1 is the maximum; inconclusive = response in the unintended direction; inactive = score below 0.9.

What was measured:
[1] = target: human Protein Tyrosine Phosphatase Non-receptor Type 6 (PTPN6), PTPN6 (gene 5777) (UniProt P29350); assay: NVS_ENZ_hPTPN6: NovaScreen (NVS) Enzymatic Assay for human Protein Tyrosine Phosphatase Non-receptor Type 6 (PTPN6) (AID 2283210)
Method in brief: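 Cell-free assay with recombinant PTPN6 expressed in SF9 cells, fluorescent substrate, product separated from substrate by electrophoretic mobility shift; read 1.33 hours after dosing. Primary screen in duplicate at 25 uM, actives retested in concentration series; DMSO baseline.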

[2] = target: human Protein Tyrosine Phosphatase Receptor Type B (PTPRB), PTPRB (gene 5787) (UniProt P23467); assay: NVS_ENZ_hPTPRB: NovaScreen (NVS) Enzymatic Assay for human Protein Tyrosine Phosphatase Receptor Type B (PTPRB) (AID 2283211)
Method in brief: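 Recombinant human PTPRB with a fluorescent substrate, product separated by electrophoretic mobility shift; read 1 h after dosing. Primary screen in duplicate at 25 uM; actives then retested in concentration series; loss of signal versus DMSO.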

[3] = target: human Protein Tyrosine Phosphatase Receptor Type C (PTPRC), PTPRC (gene 5788) (UniProt P08575); assay: NVS_ENZ_hPTPRC: NovaScreen (NVS) Enzymatic Assay for human Protein Tyrosine Phosphatase Receptor Type C (PTPRC) (AID 2283212)
Method in brief: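 Yeast-extracted human PTPRC used in a cell-free colorimetric enzyme activity read-out, 1 h after dosing. Primary screen in duplicate at 25 uM; actives rerun in concentration-response up to 50 uM, DMSO as baseline.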

[4] = target: human Protein Tyrosine Phosphatase Receptor Type F (PTPRF), PTPRF (gene 5792) (UniProt P10586); assay: NVS_ENZ_hPTPRF: NovaScreen (NVS) Enzymatic Assay for human Protein Tyrosine Phosphatase Receptor Type F (PTPRF) (AID 2283213)
Method in brief: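 Cell-free fluorescence enzyme assay with recombinant protein and substrate; product separated by electrophoretic mobility shift. Read 1 h after dosing, single 25 uM duplicate screen, then concentration-response up to 50 uM; loss of signal vs DMSO.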

[5] = target: human Rho Associated Coiled-coil Containing Protein Kinase 1 (ROCK1), ROCK1 (gene 6093) (UniProt Q13464); assay: NVS_ENZ_hROCK1: NovaScreen (NVS) Enzymatic Assay for human Rho Associated Coiled-coil Containing Protein Kinase 1 (ROCK1) (AID 2283214)
Method in brief: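 Cell-free recombinant human ROCK1 activity assay; fluorescent substrate and product separated by electrophoretic mobility shift, read 1 h after dosing. Screened in duplicate at 25 uM; loss of signal versus DMSO baseline scored as inhibition.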

[6] = target: human Protein Tyrosine Phosphatase Receptor Type M (PTPRM), PTPRM (gene 5797) (UniProt P28827); assay: NVS_ENZ_hPTPRM: NovaScreen (NVS) Enzymatic Assay for human Protein Tyrosine Phosphatase Receptor Type M (PTPRM) (AID 2283215)
Method in brief: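 Cell-free recombinant PTPRM with fluorogenic substrate; product separated from substrate by electrophoretic mobility shift and read by fluorescence, 1.33 h after dosing. Primary screen single concentration (25 uM) in duplicate; actives retested in concentration series; loss of signal versus DMSO.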

[7] = target: human Raf-1 Proto-Oncogene, serine/threonine Kinase (RAF1), RAF1 (gene 5894) (UniProt P04049); assay: NVS_ENZ_hRAF1: NovaScreen (NVS) Enzymatic Assay for human Raf-1 Proto-Oncogene, serine/threonine Kinase (RAF1) (AID 2283216)
Method in brief: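 Cell-free recombinant kinase with specific fluorescent substrate, product separated by electrophoretic mobility shift; read 1 h after dosing. Primary screen at 25 uM in duplicate; hits then run in concentration-response up to 50 uM, fitted as loss of signal versus DMSO.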

[8] = target: human Sirtuin 2 (SIRT2), SIRT2 (gene 22933) (UniProt Q8IXJ6); assay: NVS_ENZ_hSIRT2: NovaScreen (NVS) Enzymatic Assay for human Sirtuin 2 (SIRT2) (AID 2283217)
Method in brief: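 Cell-free recombinant human SIRT2, fluorescent substrate with product separated by electrophoretic mobility shift, 1 hr. Screened in duplicate at 25 uM; hits rerun singly in concentration-response up to 50 uM, relative to DMSO.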

[9] = target: human Tropomyosin Receptor Kinase A (TRKA), NTRK1 (gene 4914) (UniProt P04629); assay: NVS_ENZ_hTrkA: NovaScreen (NVS) Enzymatic Assay for human Tropomyosin Receptor Kinase A (TRKA) (AID 2283224)
Method in brief: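 Recombinant human TrkA activity read after 1 h by fluorescence with electrophoretic mobility shift separating substrate and product. Primary screen in duplicate at 25 uM; actives were rerun in concentration-response up to 50 uM. Loss of signal versus DMSO.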

[10] = target: human Tyrosine Protein Kinase Receptor Tie-2 (Tie2), TEK (gene 7010) (UniProt Q02763); assay: NVS_ENZ_hTie2: NovaScreen (NVS) Enzymatic Assay for human Tyrosine Protein Kinase Receptor Tie-2 (Tie2) (AID 2283225)
Method in brief: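 Recombinant human Tie2 kinase activity was read cell-free by fluorescence with electrophoretic mobility shift, 1 hour after dosing. The screen used 25 uM in duplicate, then concentration-response up to 50 uM. Signal loss was scored against DMSO.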

[11] = target: human Vascular Endothelial Growth Factor Receptor 1 (VEGFR1), FLT1 (gene 2321) (UniProt P17948); assay: NVS_ENZ_hVEGFR1: NovaScreen (NVS) Enzymatic Assay for human Vascular Endothelial Growth Factor Receptor 1 (VEGFR1) (AID 2283226)
Method in brief: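 Cell-free assay of recombinant human VEGFR1 kinase with substrate, measured 1 h after dosing; fluorescence with electrophoretic mobility-shift separation of substrate and product, referenced to DMSO; primary screen at 25 uM in duplicate, actives then run in concentration series.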

[12] = target: human Vascular Endothelial Growth Factor Receptor 3 (VEGFR3), FLT4 (gene 2324) (UniProt P35916); assay: NVS_ENZ_hVEGFR3: NovaScreen (NVS) Enzymatic Assay for human Vascular Endothelial Growth Factor Receptor 3 (VEGFR3) (AID 2283229)
Method in brief: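 Cell-free recombinant VEGFR3 kinase reaction with fluorescent substrate, read 1 h after dosing by electrophoretic mobility shift separation of substrate and product. Single-concentration duplicate screen at 25 uM, then concentration-response up to 50 uM; loss of activity versus DMSO.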

[13] = target: human Vascular Endothelial Growth Factor Receptor 2 (VEGFR2), KDR (gene 3791) (UniProt P35968); assay: NVS_ENZ_hVEGFR2: NovaScreen (NVS) Enzymatic Assay for human Vascular Endothelial Growth Factor Receptor 2 (VEGFR2) (AID 2283230)
Method in brief: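 Cell-free recombinant VEGFR2 kinase, fluorescent substrate with electrophoretic mobility-shift separation; read 1 h after dosing. Screened at 25 uM in duplicate, hits to concentration-response up to 50 uM; loss-of-signal versus DMSO.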

[14] = target: sheep Cyclooxygenase-2 (Cox2), PTGS2 (gene 443460) (UniProt P79208); assay: NVS_ENZ_oCOX2: NovaScreen (NVS) Enzymatic Assay for sheep Cyclooxygenase-2 (Cox2) (AID 2283231)
Method in brief: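 Compounds were first run at 25 uM in duplicate against tissue-extracted ovine COX-2; those passing a preset inhibition threshold went to singleton concentration-response testing with a 50 uM maximum. Read-out: absorbance at 0.66 hour.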

[15] = target: human SRC Proto-Oncogene, Non-receptor Tyrosine Kinase (SRC), SRC (gene 6714) (UniProt P12931); assay: NVS_ENZ_hSRC: NovaScreen (NVS) Enzymatic Assay for human SRC Proto-Oncogene, Non-receptor Tyrosine Kinase (SRC) (AID 2283223)
Method in brief: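 Cell-free kinase activity assay with fluorescent substrate, product separated by electrophoretic mobility shift, read 1 h after dosing. Duplicate single point at 25 uM, then concentration-response up to 50 uM; loss of signal versus DMSO.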

[16] = target: human Protein Tyrosine Phosphatase Non-receptor Type 9 (PTPN9), PTPN9 (gene 5780) (UniProt P43378); assay: NVS_ENZ_hPTPN9: NovaScreen (NVS) Enzymatic Assay for human Protein Tyrosine Phosphatase Non-receptor Type 9 (PTPN9) (AID 2283209)
Method in brief: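 Sf9-expressed enzyme in a cell-free assay, fluorescence read 1.33 h after dosing with mobility-shift separation of substrate and product. Tested at 25 uM in duplicate, then up to 50 uM; signal loss versus DMSO.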

[17] = target: human Sirtuin 1 (SIRT1), SIRT1 (gene 23411) (UniProt Q96EB6); assay: NVS_ENZ_hSIRT1: NovaScreen (NVS) Enzymatic Assay for human Sirtuin 1 (SIRT1) (AID 2283219)
Method in brief: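 Cell-free recombinant SIRT1 with a fluorescent substrate; substrate and product separated by electrophoretic mobility shift and read by fluorescence intensity, 1 h after dosing. Primary screen at 25 uM in duplicate; hits re-run in concentration-response up to 50 uM, relative to DMSO.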

[18] = target: rabbit Imidazoline 2 Central (I2C), CKB (gene 100009085) (UniProt P00567); assay: NVS_ENZ_rabI2C: NovaScreen (NVS) Enzymatic Assay for rabbit Imidazoline 2 Central (I2C) (AID 2283228)
Method in brief: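 Rabbit brain membranes, cell-free; readout by filter-based scintillation counting 1.5 hours after dosing, loss of signal vs DMSO. Initial duplicate test at 25 uM, then concentration-response with 50 uM top concentration.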

[19] = target: human Protein Tyrosine Phosphatase Non-receptor Type 4 (PTPN4), PTPN4 (gene 5775) (UniProt P29074); assay: NVS_ENZ_hPTPN4: NovaScreen (NVS) Enzymatic Assay for human Protein Tyrosine Phosphatase Non-receptor Type 4 (PTPN4) (AID 2283208)
Method in brief: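 Cell-free assay of PTPN4 expressed in Sf9 cells, using a fluorescent substrate with product separated by mobility shift; read 1.33 h after dosing. Single-point screen at 25 uM, then concentration-response up to 50 uM. Loss of signal relative to DMSO.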

Chain of human Tropomyosin Receptor Kinase A (TRKA), NTRK1 (gene 4914) (P04629 whole entry, looked up): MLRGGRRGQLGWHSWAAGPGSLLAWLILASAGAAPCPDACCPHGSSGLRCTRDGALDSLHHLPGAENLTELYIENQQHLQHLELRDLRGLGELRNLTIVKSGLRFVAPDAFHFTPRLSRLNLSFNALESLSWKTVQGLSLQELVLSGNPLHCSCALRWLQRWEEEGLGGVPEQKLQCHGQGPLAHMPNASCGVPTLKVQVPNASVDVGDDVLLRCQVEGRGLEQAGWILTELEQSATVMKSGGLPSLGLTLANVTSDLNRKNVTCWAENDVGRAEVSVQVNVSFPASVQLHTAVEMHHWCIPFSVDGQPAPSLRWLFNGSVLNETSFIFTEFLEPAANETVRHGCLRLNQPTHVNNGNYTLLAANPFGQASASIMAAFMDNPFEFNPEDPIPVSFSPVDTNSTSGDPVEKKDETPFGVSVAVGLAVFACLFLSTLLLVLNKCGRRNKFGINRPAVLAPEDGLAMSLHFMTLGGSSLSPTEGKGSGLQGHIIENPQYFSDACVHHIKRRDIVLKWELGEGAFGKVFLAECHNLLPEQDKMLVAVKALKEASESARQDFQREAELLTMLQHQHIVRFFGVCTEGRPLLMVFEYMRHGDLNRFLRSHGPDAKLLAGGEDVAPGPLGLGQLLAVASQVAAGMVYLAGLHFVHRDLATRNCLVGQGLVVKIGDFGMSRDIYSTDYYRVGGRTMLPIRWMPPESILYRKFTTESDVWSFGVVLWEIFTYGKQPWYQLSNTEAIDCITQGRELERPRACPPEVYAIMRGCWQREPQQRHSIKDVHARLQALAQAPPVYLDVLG
Chain of human Protein Tyrosine Phosphatase Receptor Type B (PTPRB), PTPRB (gene 5787) (P23467 whole entry, looked up): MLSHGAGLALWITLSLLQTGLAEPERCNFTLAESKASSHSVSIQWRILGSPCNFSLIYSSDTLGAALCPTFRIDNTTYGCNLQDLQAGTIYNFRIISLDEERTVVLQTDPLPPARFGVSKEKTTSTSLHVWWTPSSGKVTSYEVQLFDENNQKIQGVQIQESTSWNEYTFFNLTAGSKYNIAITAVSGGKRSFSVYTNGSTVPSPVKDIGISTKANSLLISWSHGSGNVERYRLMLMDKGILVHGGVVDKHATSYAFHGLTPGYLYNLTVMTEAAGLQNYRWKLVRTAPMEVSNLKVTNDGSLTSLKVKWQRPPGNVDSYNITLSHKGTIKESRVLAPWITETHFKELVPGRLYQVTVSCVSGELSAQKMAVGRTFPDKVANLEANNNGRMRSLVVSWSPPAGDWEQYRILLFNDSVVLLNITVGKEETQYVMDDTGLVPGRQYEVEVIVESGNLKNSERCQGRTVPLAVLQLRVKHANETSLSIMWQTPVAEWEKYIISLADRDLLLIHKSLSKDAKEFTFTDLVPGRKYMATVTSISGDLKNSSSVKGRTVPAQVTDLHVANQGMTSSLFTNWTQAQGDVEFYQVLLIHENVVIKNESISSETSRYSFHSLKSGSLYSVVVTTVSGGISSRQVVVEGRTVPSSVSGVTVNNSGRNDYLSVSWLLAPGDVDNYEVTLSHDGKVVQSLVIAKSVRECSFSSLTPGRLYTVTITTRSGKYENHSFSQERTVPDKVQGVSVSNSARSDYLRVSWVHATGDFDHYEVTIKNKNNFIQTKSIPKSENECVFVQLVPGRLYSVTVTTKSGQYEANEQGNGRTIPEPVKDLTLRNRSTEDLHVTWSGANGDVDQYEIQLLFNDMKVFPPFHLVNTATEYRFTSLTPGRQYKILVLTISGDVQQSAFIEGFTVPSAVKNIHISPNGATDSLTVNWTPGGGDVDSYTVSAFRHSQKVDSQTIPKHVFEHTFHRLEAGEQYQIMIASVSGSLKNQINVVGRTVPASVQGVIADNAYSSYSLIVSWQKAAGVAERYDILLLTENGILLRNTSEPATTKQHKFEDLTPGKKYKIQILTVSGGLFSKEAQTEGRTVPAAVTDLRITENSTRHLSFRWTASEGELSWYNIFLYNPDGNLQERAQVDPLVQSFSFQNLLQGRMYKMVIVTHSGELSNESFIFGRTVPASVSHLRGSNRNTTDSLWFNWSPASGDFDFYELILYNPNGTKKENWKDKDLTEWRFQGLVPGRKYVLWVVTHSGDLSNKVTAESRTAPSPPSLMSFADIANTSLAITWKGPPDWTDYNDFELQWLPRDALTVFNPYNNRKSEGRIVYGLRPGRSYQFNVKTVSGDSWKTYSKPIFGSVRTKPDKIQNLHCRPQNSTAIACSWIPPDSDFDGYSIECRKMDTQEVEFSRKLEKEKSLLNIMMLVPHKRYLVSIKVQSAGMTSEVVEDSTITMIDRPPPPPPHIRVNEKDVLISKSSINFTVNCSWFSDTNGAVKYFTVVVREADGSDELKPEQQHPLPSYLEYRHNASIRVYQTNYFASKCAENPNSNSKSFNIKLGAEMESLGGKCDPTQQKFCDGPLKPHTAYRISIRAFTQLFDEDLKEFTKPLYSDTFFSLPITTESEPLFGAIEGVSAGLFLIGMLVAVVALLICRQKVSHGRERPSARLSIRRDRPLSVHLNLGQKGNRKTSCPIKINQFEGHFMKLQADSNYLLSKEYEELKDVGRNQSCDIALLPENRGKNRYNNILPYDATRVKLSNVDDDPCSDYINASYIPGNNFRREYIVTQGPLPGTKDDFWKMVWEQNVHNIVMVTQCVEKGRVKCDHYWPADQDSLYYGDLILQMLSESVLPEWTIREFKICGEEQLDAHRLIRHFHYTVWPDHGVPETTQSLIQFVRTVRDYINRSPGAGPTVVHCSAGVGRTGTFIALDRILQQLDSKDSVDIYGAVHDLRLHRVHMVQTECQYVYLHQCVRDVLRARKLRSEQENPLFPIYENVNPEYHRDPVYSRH
Chain of human Vascular Endothelial Growth Factor Receptor 2 (VEGFR2), KDR (gene 3791) (P35968 whole entry, looked up): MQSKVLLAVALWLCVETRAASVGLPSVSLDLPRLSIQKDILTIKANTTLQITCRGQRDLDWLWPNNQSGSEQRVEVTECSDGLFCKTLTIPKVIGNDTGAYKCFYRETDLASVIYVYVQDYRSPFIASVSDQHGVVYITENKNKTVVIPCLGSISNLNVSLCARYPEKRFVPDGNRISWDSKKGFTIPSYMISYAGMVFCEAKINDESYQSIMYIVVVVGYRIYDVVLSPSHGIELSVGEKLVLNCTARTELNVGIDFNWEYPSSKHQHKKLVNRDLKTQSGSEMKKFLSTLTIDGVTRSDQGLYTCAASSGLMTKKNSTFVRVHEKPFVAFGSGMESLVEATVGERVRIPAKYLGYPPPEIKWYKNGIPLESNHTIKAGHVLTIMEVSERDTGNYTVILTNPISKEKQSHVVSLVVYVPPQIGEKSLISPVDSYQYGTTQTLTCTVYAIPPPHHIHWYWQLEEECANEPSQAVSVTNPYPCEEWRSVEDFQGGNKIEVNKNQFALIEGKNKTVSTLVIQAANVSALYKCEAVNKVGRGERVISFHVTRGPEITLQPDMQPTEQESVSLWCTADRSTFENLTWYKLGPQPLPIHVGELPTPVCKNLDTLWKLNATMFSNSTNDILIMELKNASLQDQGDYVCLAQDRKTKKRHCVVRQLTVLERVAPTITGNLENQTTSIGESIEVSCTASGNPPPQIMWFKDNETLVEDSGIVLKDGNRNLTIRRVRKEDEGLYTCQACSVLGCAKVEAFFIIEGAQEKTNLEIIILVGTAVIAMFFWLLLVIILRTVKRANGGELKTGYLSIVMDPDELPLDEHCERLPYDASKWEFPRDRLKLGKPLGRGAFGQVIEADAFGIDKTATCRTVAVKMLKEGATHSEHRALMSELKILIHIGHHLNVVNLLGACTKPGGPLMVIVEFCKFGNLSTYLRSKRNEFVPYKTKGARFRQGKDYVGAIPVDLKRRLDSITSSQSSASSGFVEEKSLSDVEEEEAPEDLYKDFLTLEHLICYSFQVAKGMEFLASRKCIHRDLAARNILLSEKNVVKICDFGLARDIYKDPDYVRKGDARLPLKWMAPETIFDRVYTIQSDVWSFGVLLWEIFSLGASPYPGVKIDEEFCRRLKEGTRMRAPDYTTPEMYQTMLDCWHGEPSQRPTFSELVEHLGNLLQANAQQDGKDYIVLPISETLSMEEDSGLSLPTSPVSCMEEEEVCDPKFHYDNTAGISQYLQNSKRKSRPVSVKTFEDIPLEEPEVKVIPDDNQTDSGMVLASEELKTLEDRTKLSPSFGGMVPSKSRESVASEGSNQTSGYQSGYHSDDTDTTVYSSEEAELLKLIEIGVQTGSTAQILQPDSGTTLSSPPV
Chain of human Raf-1 Proto-Oncogene, serine/threonine Kinase (RAF1), RAF1 (gene 5894) (P04049 whole entry, looked up): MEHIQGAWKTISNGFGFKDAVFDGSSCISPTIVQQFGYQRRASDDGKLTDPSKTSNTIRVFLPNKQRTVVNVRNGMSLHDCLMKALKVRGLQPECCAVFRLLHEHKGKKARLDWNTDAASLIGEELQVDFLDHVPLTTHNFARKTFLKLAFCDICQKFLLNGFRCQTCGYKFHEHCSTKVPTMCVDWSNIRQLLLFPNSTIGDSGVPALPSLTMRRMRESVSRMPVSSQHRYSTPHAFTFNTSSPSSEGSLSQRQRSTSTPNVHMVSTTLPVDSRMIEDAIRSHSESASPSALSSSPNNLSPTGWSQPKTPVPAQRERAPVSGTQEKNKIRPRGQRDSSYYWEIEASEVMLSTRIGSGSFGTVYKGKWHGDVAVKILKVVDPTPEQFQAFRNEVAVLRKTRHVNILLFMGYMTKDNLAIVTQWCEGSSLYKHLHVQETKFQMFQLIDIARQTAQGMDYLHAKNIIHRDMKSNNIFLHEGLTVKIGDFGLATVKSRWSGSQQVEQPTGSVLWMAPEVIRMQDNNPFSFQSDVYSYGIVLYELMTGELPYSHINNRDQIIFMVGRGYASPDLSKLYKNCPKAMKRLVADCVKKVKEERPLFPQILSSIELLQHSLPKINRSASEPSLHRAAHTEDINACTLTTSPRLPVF

O=S(=O)(O)C(F)(F)C(F)(F)C(F)(F)C(F)(F)C(F)(F)C(F)(F)C(F)(F)C(F)(F)F
AC50 [1]: 34.8 µM (active)
AC50 [2]: 18.7 µM (active) and 37.6 µM (active)
AC50 [3]: 17.1 µM (active) and 15.2 µM (active)
outcome [3]: inactive
AC50 [4]: 14.8 µM (active) and 13.1 µM (active)
AC50 [5]: 39 µM (active)
AC50 [6]: 23.6 µM (active) and 43 µM (active)
AC50 [7]: 33.2 µM (active) and 24.5 µM (active)
AC50 [8]: 6.66 µM (active)
AC50 [9]: 36.5 µM (active) and 28.4 µM (active)
AC50 [10]: 8.09 µM (active) and 6.38 µM (active) and 5.3 µM (active)
AC50 [11]: 11.9 µM (active) and 11.4 µM (active) and 8.57 µM (active)
AC50 [12]: 7.45 µM (active) and 9.17 µM (active)
AC50 [13]: 27.2 µM (active) and 43.1 µM (active)
AC50 [14]: 9.06 µM (active)

CCOc1nc(NC)nc(NC(=O)NS(=O)(=O)c2ccccc2C(=O)OC)n1
outcome [7]: inactive

Oc1ccc(Cl)cc1Cc1ccccc1
outcome [7]: inactive
AC50 [8]: 3.4 µM (active) and 9.3 µM (active)
outcome [15]: inactive
AC50 [9]: 9.39 µM (active)

COC(=O)c1ccccc1S(=O)(=O)NC(=O)Nc1nc(C)nc(OC)n1
outcome [2]: inactive

CCCN(CCC)c1c([N+](=O)[O-])cc(C(F)(F)F)cc1[N+](=O)[O-]
outcome [14]: inactive

CC(C)(C)C(O)C(Oc1ccc(Cl)cc1)n1cncn1 (stereo not given)
outcome [16]: inactive
outcome [1]: inactive
outcome [10]: inactive
outcome [12]: inactive
outcome [13]: inactive

N#Cc1c(Cl)c(Cl)c(Cl)c(C#N)c1Cl
outcome [6]: inactive
outcome [17]: inactive
AC50 [12]: 38.7 µM (active)
outcome [13]: inactive

CNC(=O)/C=C(\C)OP(=O)(OC)OC
outcome [7]: inactive

OCCOc1ccccc1
outcome [10]: inactive

O=C(NC(=O)c1c(F)cccc1F)Nc1ccc(OC(F)(F)C(F)OC(F)(F)F)c(Cl)c1 (stereo not given)
outcome [10]: inactive

COP(=S)(OC)Oc1ccc(SC)c(C)c1
outcome [12]: inactive

CC(C)OC(=O)Nc1cccc(Cl)c1
outcome [10]: inactive

ClC1C(Cl)C(Cl)C(Cl)C(Cl)C1Cl (stereo not given)
outcome [17]: inactive

O=[N+]([O-])/N=C1\NCCN1Cc1ccc(Cl)nc1
AC50 [18]: 11.4 µM (active)

O=C(O)C(F)(F)C(F)(F)C(F)(F)C(F)(F)C(F)(F)C(F)(F)C(F)(F)F
outcome [2]: inactive
outcome [6]: inactive
AC50 [10]: 13.7 µM (active)

Cc1cc(C)nc(NC(=O)NS(=O)(=O)c2ccccc2C(=O)OC2COC2)n1
AC50 [19]: 4.96 µM (active)
AC50 [16]: 36.7 µM (active)
outcome [6]: inactive
outcome [10]: inactive
